Screening results as filed in PubChem.
A selection: hits, their analogues and other compounds. The true share with any hit is near 4%.
ADAM17 inh – inhibitors of human ADAM17; recombinant ADAM17, EDANS/DABCYL FRET peptide cleavage; AID 720648; 370,000 compounds, 0.83% hits; P78536; inhibition, % at 6.95 µM;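 active = inhibition above the mean of compounds lying between control limits plus 3 SD, set per campaign, cut at about 8.5% in these data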
aDG glyco act – increases alpha dystroglycan glycosylation | 360,000 compounds, 0.22% hits | Pro5-aDG cells, alpha-DG glycosylation AlphaScreen (IIH6); 0% Pro5, 100% B10-LARGE cell signal | activation, % at 10 µM;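 active = activation of at least 8% versus controls, or a plate z-score of at least 8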;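 note: Pro5 are CHO cells carrying HIG-tagged alpha-DG that lacks glycosylation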
ADAM10 inh – inhibits human ADAM10; O14672; recombinant ADAM10, EDANS/DABCYL FRET peptide cleavage, 3 h; inhibition, % at 7 µM; 370,000 compounds, 0.62% hits;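 active = inhibition above a per-campaign cutoff equal to the mean of compounds falling between control-based bounds plus 3 SD, cut at about 20% in these data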
Target sequence (O14672 214-748 limits assumed): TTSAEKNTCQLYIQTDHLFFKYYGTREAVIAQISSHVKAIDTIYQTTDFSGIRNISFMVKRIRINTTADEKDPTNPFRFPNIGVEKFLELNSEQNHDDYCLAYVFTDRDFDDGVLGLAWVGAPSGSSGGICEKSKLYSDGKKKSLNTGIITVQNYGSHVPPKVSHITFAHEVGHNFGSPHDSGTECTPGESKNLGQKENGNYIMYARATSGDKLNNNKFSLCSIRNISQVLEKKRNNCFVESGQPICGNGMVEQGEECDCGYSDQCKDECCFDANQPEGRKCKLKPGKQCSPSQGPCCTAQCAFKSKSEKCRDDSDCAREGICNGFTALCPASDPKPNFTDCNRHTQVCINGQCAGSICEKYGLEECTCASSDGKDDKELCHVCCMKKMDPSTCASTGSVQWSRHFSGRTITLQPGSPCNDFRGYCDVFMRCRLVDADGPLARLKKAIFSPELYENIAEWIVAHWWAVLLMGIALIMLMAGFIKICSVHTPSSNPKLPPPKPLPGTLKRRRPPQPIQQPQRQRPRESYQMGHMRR
GRIN3A LBD mod – modulates the human NR3A ligand-binding domain | NR3A LBD differential scanning fluorimetry, Tm shift; 0% = protein alone, 100% = glycine-bound protein | Tm shift relative to glycine control, % at 25 µM | 340,000 compounds, 2.5% hits | AID 1259313;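 active = melting temperature shift of at least 10% of the positive control shift, at one fixed dose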
FAS-TE inh – blocks the thioesterase domain of human fatty acid synthase. AID 602261. recombinant FAS-TE, OMFH fluorogenic substrate, fluorescence endpoint. P49327. inhibition, % at 15 µM. 360,000 compounds, 0.67% hits;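 active = compounds whose normalised, plate-corrected inhibition of enzyme fluorescence in the single-dose primary screen is 50% or more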
A number is an active result; 0 = inactive; - = not tested or not shown.

SMILES	ADAM17 inh	aDG glyco act	ADAM10 inh	GRIN3A LBD mod	FAS-TE inh
O=C(Nc1cccc(-c2nc3ccccc3s2)c1)c1cc(=O)c2ccccc2o1	0	0	0	0	0
Cn1c2ccccc2c(=O)c2c(=O)n(CCCc3ccccc3)cnc21	0	-	0	-	-
O=C(NCCc1ccc(C(F)(F)F)cc1)C1CCC(=O)N(CCc2cccc(F)c2)C1 (configuration not stated)	0	0	0	14.4	0
CN1C2CCC1CC(NC(=O)c1cc(Cl)cc3[nH]cnc13)C2 (configuration not stated)	0	0	0	0	0
C/C(Cc1nnn(-c2cc(C)on2)n1)=N\O	0	0	0	0	0
O=[N+]([O-])c1ccc(Nc2ccc3ccccc3c2)nc1	0	0	0	38	0
Cc1ccc(Cl)cc1NC(=O)c1ccccc1OCC(=O)Nc1ccc(Cl)cc1	0	0	0	29.5	0
CCSc1nnc2c(n1)[nH]c1c(C)cccc12	0	0	0	0	0
O=C(CNS(=O)(=O)c1cccc(Cl)c1)Nc1ccc(-c2nc3ccccc3s2)cc1	0	0	0	23	0
COC(=O)c1cn(NC(=O)c2cnccn2)c(=O)c2ccccc12	0	0	0	0	0
O=C(Nc1cccc(C(F)(F)F)c1)NC1CCN(S(=O)(=O)c2ccc(F)cc2)CC1	0	0	0	19.2	0
CCOC(=O)C1CCN(C(=O)c2c(-c3ccccc3)noc2C)CC1	0	0	0	0	0
CCC(=O)Nc1nnc(SCC(=O)Nc2ccc3c(c2)OCO3)s1	0	0	0	27.8	0
CC1CCN(c2ccc(/C=C(\C#N)c3nn(-c4ccccc4)c(N)c3C#N)cc2[N+](=O)[O-])CC1	0	0	0	10.2	0
Cc1ccc(C(=O)O)cc1NC(=O)Nc1ccc2c(c1)OCO2	0	0	0	0	0
CC(=O)c1ccc(NS(=O)(=O)c2ccc(N/C=C/C(=O)c3ccc(F)cc3)cc2)cc1	0	0	0	16	0
O=C(N1CCCCC1)C12CC3CC(C1)CC(C(=O)N1CCCCC1)(C3)C2	0	0	0	21	0
Cc1cccc(C)c1NC(=O)CN1N=NC2C(=O)N(c3cccc(Cl)c3)C(=O)C21 (configuration not stated)	0	0	0	18.0	0
CCOc1ccc(N/C=C/C(=O)c2ccccc2)c([N+](=O)[O-])c1	0	0	0	18.4	0
Cc1ccccc1/C=N/n1c(-c2ccccn2)n[nH]c1=S	0	0	0	11	0
CCc1ccc(NC(=O)CCC(=O)N2CCSc3ccccc32)cc1	0	0	0	0	0
Cc1ccccc1-c1nc(-c2ccc(NC(=O)c3cccs3)cc2)no1	0	0	0	42	0
CCN(Cc1nc2ccccc2c(=O)[nH]1)C(=O)COc1ccccc1Cc1ccccc1	0	0	0	11.5	0
COC(=O)/C=C1\SC(=NC(=O)c2cccc(Cl)c2)NC1=O	0	0	0	0	0
CCN(CC)S(=O)(=O)c1ccc(N2CCOCC2)c(NC(=O)c2ccc(=O)[nH]c2)c1	0	0	0	0	0
SMILES	ADAM17 inh	aDG glyco act	ADAM10 inh	GRIN3A LBD mod	FAS-TE inh
CC(=O)Nc1ccc(NC(=O)COC(=O)Cn2cnc3ccccc32)cc1	0	0	0	0	0
CCn1c2ccccc2n2c(=O)c(=O)n(CC(=O)Nc3ccc(C(C)C)cc3)nc12	0	0	0	12.9	0
COc1ccc(NC(=O)CN(C)C(=O)c2ccc(COc3ccccc3)cc2)cc1	0	0	0	0	0
Cc1cc(C(=O)N/N=C/c2ccc(-c3cccc(Cl)c3)o2)n[nH]1	0	0	0	16.2	0
O=S(=O)(NN1CCOCC1)c1ccc(Cl)s1	0	0	0	0	0
Cc1ccc(C)c(OCCC(=O)N(C)CC(=O)Nc2c(C)cccc2C)c1	0	0	0	0	0
O=C(Cn1cnc2cc([N+](=O)[O-])ccc2c1=O)Nc1ccc(Br)cc1	0	0	0	0	0
COc1ccc(C2=NN(c3ccc(C=O)cc3)C(c3ccccc3)C2)cc1 (configuration not stated)	-	-	-	0	-
O=C(c1ccc(Cl)cc1)N1CCN(c2cccc3[nH]ccc23)CC1	0	0	0	15.4	0
CCOC(=O)N1CCN(C(=O)CCC2CCCC2)CC1	0	0	0	0	0
COCc1c(C(=O)N/N=C/c2c[nH]c3ccccc23)nnn1-c1nonc1N	0	0	0	18	0
O=C(Nc1ccncc1)Nc1cccc(Cl)c1	0	0	0	13.8	0
N#Cc1c(NC(=O)CSc2nc(-c3ccccc3)cc(C(F)(F)F)n2)sc2c1CCC2	0	0	0	0	0
NC(=O)c1sc2cc(C(F)(F)F)cnc2c1-c1cccs1	0	0	0	21	0
Cc1cc([N+](=O)[O-])c2[nH]c(C(=O)N/N=C/c3ccccc3C(=O)O)c(-c3ccccc3)c2c1	0	0	0	29.2	0
CC(C)c1c(C(=O)N/N=C/c2ccc3c(c2)OCO3)nnn1-c1nonc1N	0	0	0	28	0
CN(C)C=NC(=O)c1ccc([N+](=O)[O-])c(CS(=O)(=O)c2ccc(Cl)cc2)c1	0	0	0	12.5	0
Cc1ccc(NC(=O)CN(C)C(=O)C(C)OC(=O)CNC(=O)c2ccc(Cl)c([N+](=O)[O-])c2)cc1 (configuration not stated)	0	0	0	0	0
Cc1cccc(NC(=S)N/N=C/c2c[nH]c3ccccc23)c1	0	0	0	33.1	0
CCOC(=O)c1ccc(Nc2ncnc3nc[nH]c23)cc1	0	0	0	0	0
CN(C)c1ccc(/C=N/NC(=O)c2ccc3c(c2)OCCO3)cc1	0	0	0	21.1	0
CNC(=O)c1sc(-c2ccccc2)nc1C	0	0	0	0	0
CC(=O)c1cccc(Nc2nc(-c3ccccc3)cs2)c1	0	0	0	32	0
CCOc1ccc2nc(SCC(=O)c3ccc(O)cc3O)sc2c1	0	0	0	16.5	0
Cc1ccc(C(=O)Nc2ccc(OCc3ccccc3)cc2)s1	0	0	0	15	0
SMILES	ADAM17 inh	aDG glyco act	ADAM10 inh	GRIN3A LBD mod	FAS-TE inh
O=C(NNC(=O)c1ccc(Cl)cc1Cl)Nc1ccccc1	0	0	0	0	0
COc1cc(N/N=C(\C)c2ccc(N)cc2)nc(-c2ccccc2)n1	0	0	0	0	0
COc1cc(NC2c3ccccc3C(=O)N2Cc2ccccc2Cl)cc(OC)c1 (configuration not stated)	0	0	0	0	0
COc1ccc(C=O)cc1CSc1ccccn1	0	0	0	0	0
CCc1nnc(NC(=O)c2ccc(-c3ccc(F)cc3)o2)s1	0	0	0	16.4	0
O=C(Nc1cccc(NC(=O)c2ccc(-c3cccc(Br)c3)o2)c1)c1ccco1	0	0	0	13	0
Cc1ccnc(Nc2nc(-c3ccc(O)cc3)cs2)c1	0	0	0	17.9	0
CSc1nc2ccc(NC(=O)c3ccc(F)c(F)c3)cc2s1	0	0	0	28.3	0
